High-throughput results deposited in PubChem by National Center for Advancing Translational Sciences (NCATS).
GALK inhibitor – qHTS Assay for Inhibitors of Human Galactokinase (GALK); Potency, µM (series often up to 57.5 µM), without a hit: at the top dose activity change, negative = inhibition, actives largely listed as inhibitors; AID 1868, 2009; 0.007% of 270,000 active; Purified GALK, Kinase-Glo residual ATP luminescence; P51570; also: potency is read from the fitted curve at half-maximal effect; % is scaled to controls: 0 for no effect and ±100 for the full control effect
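GALK at 5 nM final was combined with compound, 35 uM ATP and 100 uM galactose in HEPES pH8.0 with MgCl2 and DTT. The reaction ran one hour at room temperature before luminescent ATP detection.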
HTT ATP protect – qHTS Multiplex Assay to Identify Dual Action Probes in a Cell Model of Huntington: Cytoprotection (ATP) | PC12 HTT-Q103 induced, cytoprotection, ATP luminescence, 40 h | Potency, µM (highest dose often 56.4 µM), for inactives: cytoprotection (ATP increase), usual class: activators | 0.14% of 230,000 active; also: potency is read from the fitted curve at half-maximal effect; % of control where 0% means no effect; nearly all actives have a fitted effect of over 45% in size
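Compounds were screened for protection of PC12 cells against cell death after tebufenozide induction (100 nM final) of mutant Huntingtin exon 1 (Q103) fused to GFP.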
HttQ103 aggreg – qHTS Multiplex Assay to Identify Dual Action Probes in a Cell Model of Huntington: Aggregate Formation (GFP); PC12 HttQ103-GFP aggregates, Acumen cytometry, 40 h; Potency, µM (top dose mostly 46.1 µM), inactives show at the top dose activity change, negative = inhibition, actives largely listed as inhibitors; 1.1% of 220,000 active; AID 1688, 2009; also: potency is read from the fitted curve at half-maximal effect; % is scaled to controls: 0 for no effect and ±100 for the full control effect; nearly all actives have a fitted effect of over 60% in size
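Ecdysone-promoter PC12 model expressing HTT exon 1 Q103 fused to GFP, induced by tebufenozide at 100 nM final. Compounds titrated; aggregates sized 1–25 µm scored on a 488 nm laser cytometer.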
PI4K2A inh – qHTS for small molecular inhibitors of PI4K2A. Phosphatidylinositol 4-kinase type 2-alpha (Homo sapiens), Q9BTU6. activity change, negative = inhibition, % at 76.9 µM. 0.13% of 420,000 active. AID 1346378, 2018. purified PI4K2A, ADP-Glo luminescence, 1 h; stronger effect = lower value; in the data active = activity change below about -50%; inconclusive = mostly about -30% to -49%;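 also: -100% = wells without enzyme as full effect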
Target sequence (Q9BTU6 whole entry, looked up): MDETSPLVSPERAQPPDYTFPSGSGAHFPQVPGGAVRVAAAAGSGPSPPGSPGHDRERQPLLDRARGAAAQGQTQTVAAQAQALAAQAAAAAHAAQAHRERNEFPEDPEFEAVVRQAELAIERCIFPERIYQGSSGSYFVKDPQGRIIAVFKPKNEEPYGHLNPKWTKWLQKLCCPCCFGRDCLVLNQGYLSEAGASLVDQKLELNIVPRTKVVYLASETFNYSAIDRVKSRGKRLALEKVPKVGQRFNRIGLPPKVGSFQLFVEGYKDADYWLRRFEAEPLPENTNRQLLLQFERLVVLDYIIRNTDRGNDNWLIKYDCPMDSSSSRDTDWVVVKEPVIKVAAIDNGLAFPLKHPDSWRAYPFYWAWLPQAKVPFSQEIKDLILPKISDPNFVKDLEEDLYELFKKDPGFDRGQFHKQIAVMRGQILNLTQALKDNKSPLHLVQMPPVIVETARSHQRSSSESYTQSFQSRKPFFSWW
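ADP-Glo luminescence measured ADP generated by PI4K2A enzyme (4 ug/mL before mixing) with 1.2 mM PI substrate (pre-mix) and 300 microM ATP (pre-mix). Tris pH7.5 buffer with MgCl2, Triton X-100; 1 h reaction at ambient temperature.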
Starred values were filed as active, the others as inactive; i = inactive; ? = inconclusive; · = not tested or not shown; ! = not active in a repeat; [ ] = dose if it differs, or a comment. Many of the other results were omitted from the sample, so hits are more common in it than they were. Unless noted, calls follow the shape of the dose curve; as a rule, active = well fitted curve in the direction sought with a large enough effect; inconclusive = small, poorly fitted or top-dose-only effect, or another doubt; inactive = no such curve, though single readings can be large; an effect the other way counts as inactive or inconclusive.

SMILES	GALK inhibitor	HTT ATP protect	HttQ103 aggreg	PI4K2A inh
O=C(O)CCNc1cc(N2CCN(C(=O)c3ccco3)CC2)c2noc3c2c1C(=O)c1ccccc1-3	1.6%	·	·	-61.0*
O=C(N/N=C/c1c(O)ccc2ccccc12)c1cccc(C(F)(F)F)c1	0.4%	·	3.98µM*	4.6
Cc1cc(/C=N/n2c(COc3ccccc3)nc3ccccc3c2=O)c(O)c([N+](=O)[O-])c1	·	40.9%[10 µM]	10µM*	-4.2
Cc1ccc(O)c(/C=N/NC(=O)c2[nH]ncc2Br)c1	1.8%	-2.2%[10 µM]	?	-14.3
COc1ccc2ccccc2c1/C=N/NC(=O)c1cccc(Br)c1	1.4%	·	-26.3%	2.8
CN(C)NC1=CC(=[N+]2CCCC2)CC(C)(C)C1	-1.7%	-20.8%	-17.3%	-0.7
COC(=O)C[C@@H]1CC[C@H]2[C@@H](COc3ccc(NC(=O)NC(C)C)cc3C(=O)N2C)O1	·	·	·	-2.6
O=C(N/N=C/c1ccncc1)c1ccccn1	1.2%	·	·	0.5
O=C(Nc1ccc(Oc2cccnc2)cc1)c1ccccc1Cl	-4.3%	·	11.2µM*	-3.0
Cc1ccc(NC(=O)Nc2ccnc(-c3cccnc3)n2)cc1	8.9%	3.55µM*	?	-0.4
Cc1ccc2cccnc2c1	·	6.31µM*	·	·
COc1ccc(-c2nc3cnc(Oc4cccc(Cl)c4)nc3n(CCC#N)c2=O)cc1	·	-0.7%	·	·
Cc1ccc(S(=O)(=O)n2c(N)nc3ccccc32)cc1	-2.0%	·	·	-2.3
COc1ccc(C(C)(C)C)cc1NC(=O)Nc1ccc2c(c1)OCO2	-1.0%	11.6%[10 µM]	17.8µM*	-0.3
CC(C)(C)C1CCc2[nH]nc(C(=O)O)c2C1 (stereo unspecified)	-5.8%	3.55µM*	-7.7%	-11.1
O=C1CCC[C@H]2C[C@H](NCc3cccc(I)c3)CC[C@]23CCCN13	·	·	·	0.0
COC(=O)CN1CCN(C(=O)c2nocc2C)CC1	·	·	·	-6.7
O=C1c2cccc3c([N+](=O)[O-])ccc(c23)C(=O)N1c1nccs1	-4.3%	-100.2%	12.6µM*	-8.4
Cc1ccc(NC2C(=O)NC(=O)NC2=O)cc1	·	·	·	-58.9*
COc1ccc(C(=O)Nc2ccc(O)c3ccccc23)cc1	·	·	·	-6.3
O=C(CCn1cnc2ccccc21)N/N=C/c1ccccc1O	2.8%	-29.7%[10 µM]	10µM*	-6.4
COc1ccc2c(c1)CCCN2C(=O)C1CCCN(S(=O)(=O)c2cccc3cccnc23)C1 (stereo unspecified)	·	·	·	0.5
COC(=O)CC[C@@H](C)[C@@H]1CC[C@@H]2[C@@H]3CC[C@H]4C[C@@H](O)CC[C@@]4(C)[C@@H]3CC[C@]21C	·	-0.9%[10 µM]	·	·
COc1cccc(C(=O)O/N=C(\N)c2ccccn2)c1	25.9%	·	·	-72.7*
COc1ccccc1CN(C)C(=O)C1CCCN(c2nc3ccccc3o2)C1 (stereo unspecified)	·	·	·	-3.8
SMILES	GALK inhibitor	HTT ATP protect	HttQ103 aggreg	PI4K2A inh
Cc1c(NC(=O)C2CCCN(S(=O)(=O)c3ccc(Cl)s3)C2)c(=O)n(-c2ccccc2)n1C (stereo unspecified)	·	·	·	-2.8
COc1ccc(CCNc2cc(N3CCN(C(=O)c4ccccc4F)CC3)ccc2[N+](=O)[O-])cc1OC	2.2%	-43.4%	3.98µM*	-8.1
COc1cccc(N2CCN(CC(=O)c3c[nH]c4ccc(OC)cc34)CC2C)c1 (stereo unspecified)	-2.9%	-17.6%[0.074 µM]	35.5µM*	0.6
COc1cccc(/C=N/NC(=S)Nc2cccnc2)c1	4.0%	-7.5%	12.3%	2.4
O=C(c1cccc([N+](=O)[O-])c1)N1CCN(Cc2ccc3c(c2)OCO3)CC1	-0.2%	6.5%	30.6%	-69.3*
Cc1ccc(NC(=S)NCCSc2ccc(Cl)cc2)c(C)c1	1.6%	1.78µM*	5.9%	2.9
COc1ccc(O)c(/C=N/n2c(-c3ccco3)csc2=Nc2cccnc2)c1	-0.2%	33.9%[10 µM]	-11.7%	0.5
O=C(O)c1ccc2nc(-c3cc4cccc(O)c4oc3=O)[nH]c2c1	·	·	·	-53.6*
O=C1C=C(Nc2ccccc2)c2ccccc2C1=O	-1.3%	-185.7%	4.47µM*	-15.7
O=c1c(/C=N/OCc2ccc(Cl)cc2Cl)c[nH]n1-c1cccc(Cl)n1	4.4%	-101.0%	10µM*	7.9
O=C1C=C(Nc2ccccc2)C(=O)c2ccccc21	4.9%	-133.5%	11.2µM*	-19.3
O=C(Cc1cccs1)Nc1nc2c(s1)CCCC2	0.1%	-28.2%[0.074 µM]	3.16µM*	-4.3
COC(=O)[C@H]1C[C@@]2(N3CCCCC3)c3ccccc3N[C@H]2N1S(=O)(=O)c1ccc(C)cc1	·	·	·	0.4
Cc1cccc(N2CCN(C(c3cccs3)c3nnnn3C(C)(C)C)CC2)c1C (stereo unspecified)	1.3%	11.3%[10 µM]	11.2µM*	-2.6
Cc1oc(-c2ccc3c(c2)OCCO3)cc1C(=O)O	11.9%	-80.0%	-17.9%	-74.6*
Cc1ccc(S(=O)(=O)N/N=C/c2cc(Br)ccc2O)cc1	0.6%	21.6%[10 µM]	34.1%[9.22 µM]	-5.1
O=Cc1s/c(=N\S(=O)(=O)c2ccccc2)n(CCCCl)c1Cl	-2.2%	-177.7%	5.01µM*	13.9
Cc1cc(Nc2ccccc2)n(-c2ccccc2)n1	-2.7%	-5.2%	2.7%	2.0
N#Cc1cccc(NC(=O)CSc2ccc3c4c(cccc24)C(=O)c2ccccc2-3)c1	0.2%	-29.2%	7.94µM*	4.4
COc1cc2c(cc1OC)CN(c1nc(CN3CCCCC3)nc3sc4c(c13)CCCC4)CC2	2.7%	·	28.2µM*	0.0
COc1ccc(C(=O)NNC(=S)NC(=O)c2ccc(OC)cc2)cc1	2.0%	·	·	-2.1
CN(Cc1nc(-c2cccnc2)no1)S(=O)(=O)c1ccc2ccccc2c1	0.0%	9.3%	-12.8%	4.4
Cc1c(C(=O)Nc2ccccc2)oc2c1C(=O)CC(C)(C)C2	-2.4%	5.8%	10µM*	1.3
CCCCC(=O)NC(=S)NNC(=O)c1ccc(OC)cc1	1.5%	10.8%[10 µM]	10µM*	-10.1
C=CCN1[C@@H](C)COc2cc(F)ccc2S1(=O)=O	·	·	·	2.2
c1ccc(-c2nnc(-c3ccccn3)nc2NC2CCCCC2)cc1	-0.2%	-37.7%[10 µM]	3.55µM*	-12.9
CCS(=O)(=O)c1ccc(OC)c(N=Nc2ccc(O)c3ncccc23)c1	0.6%	-177.4%	7.94µM*	-16.0
C[C@@H](CCCCC1(C)OCCO1)CCC(=O)N(c1ccccc1)c1ccccc1	·	·	·	-0.7
O=[N+]([O-])c1cc(S(=O)(=O)NCCN2CCOCC2)ccc1Sc1nnnn1-c1ccccc1	-0.6%	24.2%[10 µM]	4.47µM*	4.6
COc1ccc(C(=O)c2ccccc2)c2c(O)ccc(C(=O)c3ccccc3)c12	-0.1%	1.0%	3.55µM*	-9.0
